# According to publication PMC6212790, “How bacterial xenogeneic silencer rok distinguishes foreign from self DNA in its resident genome”:
# Whole data set: some 33,000 sequences, median “e-score” near -0.038, cut for the highest 2% near 0.33. The entries come from a sample that favours the highest values as a whole.
# Target: T1, GST-Rok-C97-191 (Bacillus subtilis subsp. subtilis str. …, UniProt O34857 97-191)
# T1 sequence: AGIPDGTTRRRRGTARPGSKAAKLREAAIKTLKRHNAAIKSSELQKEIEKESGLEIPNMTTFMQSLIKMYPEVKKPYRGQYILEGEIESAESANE
# Test: protein binding microarray; Rok is a gene silencer of Bacillus subtilis; high values mean tight binding
# Settings: protein: recombinant; tags: GST (pTH5325, pDEST15-Magic modified); dsDNA, one strand shown
# Procedure, shortened: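 Every oligonucleotide joins a 25-mer constant primer to a 35-mer variable part drawn from a de Bruijn sequence of order 10, so each non-palindromic 8-mer appears at least 32 times and each palindromic 8-mer 16 times. The preference for every 8-mer is reported as a unitless, rank-based enrichment score (E-score). This score spans 0.5 for the most favored 8-mer to −0.5 for the most disfavored.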
row,Sequence,binding signal [E-score]
1,CCAAACTA,0.376
2,CCGAAAAC,0.168
3,CAGCAATA,0.203
4,AAGTATGA,0.179
5,CTAGTACC,0.244
6,ATCAGCTA,0.165
7,CGCAAAGA,-0.193
8,GAGGTAGC,-0.122
9,ACATCGAA,0.0242
10,ACTAATTA,0.444
11,GCCATTTA,-0.19
12,AAAGTTTG,-0.0186
13,ACCTCTTA,0.191
14,AAACTAGG,0.285
15,AAACTATA,0.398
16,CAAGCAGA,0.0345
17,CTGAAGCA,-0.0795
18,CGTTCCGA,-0.149
19,ACTATATG,0.283
20,AACCGGTT,0.0733
21,GTACTACA,0.296
22,GTAATTAA,0.213
23,AAATCTAG,0.352
24,AGAATATA,0.231
25,CTAAGCGA,-0.171
26,CGACATGC,-0.104

row,Sequence,binding signal [E-score]
1,CTAGAAAA,0.312
2,GCAGAAAC,-0.0283
3,GTATTCGA,0.15
4,AATTCACG,0.127
5,AATAGAAA,0.388
6,ATTGATAA,0.243
7,AAAAGTAC,0.279
8,ATGTATTA,0.301
9,GACTATTA,0.165
10,CGTAGTAG,0.223
11,AAGTACAC,0.275
12,GGGGCTAA,-0.0896
13,AACTTCTA,0.246
14,AGTTCTAC,0.386
15,ACGTTTTC,0.12
16,AATAGCTA,0.329
17,CTACCATA,0.324
18,ACTATATA,0.437
19,AACTACTA,0.465
20,AGTCCAAT,-0.0629
21,CACGATCA,-0.0988
22,CCCACCTA,-0.0708
23,CAACGGAC,-0.085
24,AGGTTCAC,-0.111
25,GTATTAGA,0.171
26,ATCAACTG,0.0687

row,Sequence,binding signal [E-score]
1,GCTTACAC,-0.028
2,GATAGTCA,0.000914
3,CTAATTAC,0.382
4,ACTCTTTA,0.0447
5,AACCCCTA,-0.0905
6,ATAATGTG,0.167
7,CATCATTC,0.0109
8,AATCGTGA,-0.118
9,CGTACGTA,0.05
10,ACCTAGAA,0.142
11,CTGACGAA,-0.0673
12,ACGGCCAG,-0.104
13,AAAACAAC,0.116
14,ACTAAGCA,0.0291
15,ATATGGTA,0.331
16,TACAAATA,0.359
17,GATATAGA,0.244
18,ATAATTAC,0.332
19,AAAATATA,0.399
20,TGTTAAAA,-0.0158
21,CAGTTGAC,0.0118
22,CTATTTTA,0.302
23,AAGTGCGG,0.009
24,AACATATA,0.208
25,AGTCGTAC,0.108
26,CTTTCTTC,0.0829

row,Sequence,binding signal [E-score]
1,CGGCACTA,0.0999
2,CTATGAGC,-0.0781
3,CAAGTACA,0.151
4,AGGTATAC,0.19
5,AGACGTGC,-0.045
6,CTAAAAAA,0.168
7,ACTACGAC,0.0766
8,AGTCGAGC,-0.0631
9,ATCGAGGC,-0.159
10,TAATAATA,0.424
11,TAATTACA,0.396
12,ATAGATAG,0.267
13,ATATACTG,0.365
14,CGAGCCGA,-0.177
15,AACTACCC,0.338
16,ACATATTG,0.232
17,AACTATAG,0.327
18,GATATCAA,0.158
19,CTTAGTTA,0.189
20,CCACTAAC,0.0126
21,ATTCGACC,-0.138
22,CTCGGGAC,-0.0122
23,GAATAATA,0.349
24,CATACATA,0.234
25,ACTCCTTA,0.00627
26,AATTGGTA,0.331

row,Sequence,binding signal [E-score]
1,ACACTACG,-0.0248
2,AGCGCCCC,-0.198
3,TGCTAGAA,0.364
4,AGTACTAC,0.35
5,AGTCAGTA,0.149
6,GATAAAGC,-0.0584
7,AAAGTAGC,0.261
8,CCACGCTC,-0.0229
9,ATCCCGTC,-0.181
10,TAGACCCA,0.00211
11,ATCTATCA,0.451
12,CATGGTGC,-0.16
13,GAATATTA,0.2
14,GGTCTGCA,-0.0588
15,AATACAAA,0.313
16,ATACTATC,0.359
17,ACCAGACG,-0.153
18,GCTGCTAC,0.0824
19,TAGATCAA,0.156
20,CGTAGTTA,0.199
21,AAATATAC,0.401
22,ACTATGTA,0.356
23,GCTACTAC,0.264
24,ATTTACTG,0.319
25,CGCTATCA,0.0552
26,AACTAAAA,0.347

row,Sequence,binding signal [E-score]
1,CCTAATCA,0.011
2,ACAACGAG,-0.0859
3,TAAAGTCA,-0.0164
4,AAGGCGAT,-0.0931
5,ACGGAAAG,-0.117
6,AATGGTAG,0.441
7,AGTAGTGA,0.121
8,ACCGCAAG,-0.109
9,GATTTACC,0.187
10,GCCGGACA,0.0879
11,GATATCGA,0.223
12,AGCTAGAA,0.322
13,AGCGGCCG,-0.112
14,CGCTGCAA,-0.0879
15,ATTTTTAC,0.328
16,GGAGAAAC,-0.116
17,TATCTACA,0.361
18,TTACATAA,0.288
19,AACTGAGC,0.0188
20,AGTATCTG,0.198
21,AAATCTGC,-0.0413
22,GAACAGAC,-0.0366
23,AACTAAAC,0.00571
24,TATAGACA,0.00807
25,CAAGTATA,0.251
26,AGTAGTTC,0.398

row,Sequence,binding signal [E-score]
1,AATATTCT,0.347
2,AGCAATTG,0.332
3,ACGTGGCA,-0.0377
4,GTAGTGCA,0.015
5,TATTTAAA,0.186
6,ACTACCAT,0.353
7,GAAATATA,0.305
8,AAATCTAC,0.441
9,CGTAATAG,0.247
10,ACCATTGG,-0.182
11,GAACGTCA,-0.14
12,ACTAGATA,0.403
13,ACTAGCTA,0.397
14,CTACTAGC,0.256
15,AAACTAGC,0.337
16,ACGTACGG,0.0152
17,AATCAGAC,-0.0483
18,CTATTTAC,0.349
19,CATACAAA,0.219
20,ATTCCGGG,-0.0619
21,GGAGTAAA,0.000261
22,AGCTACCC,0.025
23,AAACTAAC,0.308
24,AAGTAGCA,0.259
25,ATGCGCGG,-0.168
26,CATGTAAA,0.25

row,Sequence,binding signal [E-score]
1,AAAGTACG,0.192
2,AATTACAA,0.251
3,AGTTTCTG,0.0882
4,ACGGGAAA,0.132
5,AACAGTAA,0.285
6,AGTCGATC,-0.00304
7,TGACTCCA,-0.0987
8,ATCCAGCG,-0.106
9,ATATATAT,0.443
10,CGATATTA,0.286
11,TGACAAAA,0.0786
12,TCTCCGAA,0.161
13,AGATTCTA,0.356
14,ACTACTCT,0.19
15,AAGATATA,0.347
16,ACAAACCG,-0.027
17,AGTACGAG,0.125
18,ATAATTCA,0.245
19,AGCATAAT,0.369
20,TAATAGCA,0.276
21,AAAACTCC,0.137
22,AGAAAAGC,0.217
23,GCTAATAA,0.212
24,CAAAATAA,0.0411
25,ATACCATA,0.267
26,GACTAAAA,0.144

row,Sequence,binding signal [E-score]
1,CTCTTTCC,-0.0674
2,ATTTACTC,0.234
3,CAAGAACC,-0.0441
4,CACAACTA,0.199
5,GGTAGTGA,0.144
6,ATATTTGC,0.295
7,AACTACGG,0.19
8,CAACTATC,0.156
9,ATTTCTAC,0.353
10,GAATGTTA,0.159
11,AACCTGCG,-0.0596
12,AAAATGTA,0.316
13,CCTTCTGC,-0.174
14,AGAGGTAA,0.149
15,CGGCGGTA,0.123
16,CAGTATTA,0.188
17,CAAATTAC,0.33
18,AGGTAATG,0.113
